High-throughput results: PubChem, Center for Chemical Genomics, University of Michigan
TAR Tat displ = HIV-1 TAR-Tat binding disruption; z-score (concentration not given with the values); HIV-1 TAR RNA, Tat peptide displacement FRET; stronger effect = higher value; AID 1259389; 100,000 tested, 0.6% active; active = z-score of 3 or more in at least 2 runs
CDC25B-CDK2 inh = human CDC25B-CDK2/CyclinA binding inhibition; P30305+P24941; 94,000 tested, 0.72% active; HTRF CDC25B-CDK2/CyclinA binding, anti-His/anti-Flag; stronger effect = higher value; z-score (concentration not given with the values); in the data active = z-score above about 3.2
* marks the source's active call; other numbers are inactive results. Rows were chosen to be rich in hits. Some 0.93% of all compounds tested hit in one or more screens of this group.

`O=C1c2ccccc2-c2onc3c(N4CCCCC4)cc(NCCO)c1c23` gave TAR Tat displ 23* and CDC25B-CDK2 inh 12.
`COc1ccc(C2CC(=O)N3CN(c4ccccc4OC)CSC3=C2C#N)cc1` (stereo unspecified) gave TAR Tat displ -2.1 and CDC25B-CDK2 inh 4.3*.
For CCOC(=O)CCn1[nH]c(=O)c2ccccc2c1=O the results were CDC25B-CDK2 inh -2.7.
Screening Cc1c(C(=O)N(C)c2ccccc2Cl)sc2nc3n(c(=O)c12)CCCC3 returned TAR Tat displ 0.09.
`CCOC(=O)C(=CNC1CCCCNC1=O)C(=O)OCC` (stereo unspecified) gave CDC25B-CDK2 inh 1.1.
O=C(O)CSc1nnc2n(Cc3ccccc3)c3ccccc3n12 was read as TAR Tat displ -0.86 and CDC25B-CDK2 inh -0.9.
For Cn1c(=O)c2cc(C(=O)NCCCN3CCCC3)sc2c2ccccc21 the results were TAR Tat displ -0.48 and CDC25B-CDK2 inh 0.42.
Screening Cc1ccc(C)n1-c1ccc(Cl)c(C(=O)NN)c1 returned CDC25B-CDK2 inh 19*.
For CC1CCN(c2cc(NCCCC(=O)O)c3c4c(onc24)-c2ccccc2C3=O)CC1 the results were TAR Tat displ -4.3 and CDC25B-CDK2 inh 1.2.
Screening Cc1ccc(S(=O)(=O)NC(=O)Nc2ncc3c(n2)CC(c2ccco2)CC3=O)cc1 (stereo unspecified) returned TAR Tat displ 2.8 and CDC25B-CDK2 inh 8.3*.
`COc1ccc2c(c1)Cc1sc(NC(=O)c3ccc(OC)c(OC)c3)nc1-2` gave TAR Tat displ -0.93 and CDC25B-CDK2 inh 19*.
CCCCCn1c(N2CCNCC2)nc2c1c(=O)[nH]c(=O)n2C was read as CDC25B-CDK2 inh -1.1.
`Cn1c(=O)n(Cc2ccccc2Cl)c(=O)c2c1nc1n2CCN1Cc1ccco1` gave CDC25B-CDK2 inh -1.8.
O=C(CSc1ccc2nc(-c3ccccc3)cn2n1)NCc1ccco1 was read as TAR Tat displ 0.62.
`O=C(O)CCSc1cccc2cccc(C(=O)O)c12` gave CDC25B-CDK2 inh 11*.
Screening CCN(CC)CCCn1c(C)c(C)c2c1ncn1nc(-c3ccc(C)cc3)nc21 returned TAR Tat displ -0.15 and CDC25B-CDK2 inh -2.3.
CCC(Sc1nnc(C)n2c1cc1occc12)C(=O)Nc1ccc(OC)c(Cl)c1 (stereo unspecified) was read as TAR Tat displ 0.45.
`O=C(C1CCCN(S(=O)(=O)N2CCOCC2)C1)N1CCN(c2ccc(F)cc2)CC1` (stereo unspecified) gave TAR Tat displ -0.23.
Screening COc1cc(C2C(=O)N(C3CCC(C)CC3)CC(=O)N2Cc2ccc(F)cc2)ccc1OC(C)C (stereo unspecified) returned CDC25B-CDK2 inh 0.23.
Screening COc1cccc(C2CC(=O)N3CN(C)CSC3=C2C#N)c1OC (stereo unspecified) returned TAR Tat displ -0.83 and CDC25B-CDK2 inh 4.3*.
For N#CC1=C2SCN(C3CCCC3)CN2C(=O)CC1c1ccc(F)cc1 (stereo unspecified) the results were TAR Tat displ 0.82 and CDC25B-CDK2 inh 4*.
Cc1ncc(COP(=O)(O)O)c(C=Nc2ccc3ccccc3c2)c1O was read as CDC25B-CDK2 inh 14*.
`N/C(CC(=O)N1CCCC1)=N\O` gave CDC25B-CDK2 inh -2.5.
Screening O=C(CN1C(=O)CCc2cc(Br)ccc21)N1CCc2ccccc2C1 returned TAR Tat displ 0.78.
Screening O=C(O)CSc1nnc2nnc3ccccc3n12 returned CDC25B-CDK2 inh -0.88.
Screening NC(=O)c1c(NC(=O)C2CCCCC2)sc2c1CCC2 returned TAR Tat displ 3.
Screening CN(Cc1ccco1)C(=O)CN1C(=O)CSc2ccc(S(=O)(=O)N3CCOCC3)cc21 returned TAR Tat displ -0.69.
Screening Cc1ccc(C)n1-c1sccc1C(=O)NN returned CDC25B-CDK2 inh -1.6.
Screening COCCOC(=O)C1=C(C)NC2=C(C(=O)CC(c3ccccc3Cl)C2)C1c1ccc(C)o1 (stereo unspecified) returned TAR Tat displ 2.8 and CDC25B-CDK2 inh -2.
`Cc1nc(Nc2ncc3c(n2)CC(c2ccco2)CC3=O)nc2ccccc12` (stereo unspecified) gave TAR Tat displ 3.4 and CDC25B-CDK2 inh 1.1.
For N#CC1=C2N=C(N)c3ccccc3N2C2=C(C(=O)CCC2)C1c1cccc(Cl)c1 (stereo unspecified) the results were TAR Tat displ -3.6 and CDC25B-CDK2 inh 19*.
CN1CCN(c2cc(NCCO)c3c4c(onc24)-c2ccccc2C3=O)CC1 was read as TAR Tat displ 9* and CDC25B-CDK2 inh 0.56.
CCCCc1ccc(N2CCn3c2nc2c3c(=O)n(CC(=O)O)c(=O)n2C)cc1 was read as TAR Tat displ 0.08 and CDC25B-CDK2 inh 0.74.
CCC(=O)Nc1nc2c(s1)CC(C(C)(C)C)CC2 (stereo unspecified) was read as TAR Tat displ 0.69 and CDC25B-CDK2 inh 1.5.
`Cc1cc2[nH]c(=O)c(=O)[nH]c2cc1S(=O)(=O)N1C(=O)CNc2ccccc21` gave TAR Tat displ 1.1.
Screening Cc1cc(C)cc(N2CC(c3nc4ccccc4n3C(C)C)CC2=O)c1 (stereo unspecified) returned TAR Tat displ 0.04 and CDC25B-CDK2 inh -1.1.
`Cc1ccc(NC(=O)Nc2cccnc2)cc1Cl` gave CDC25B-CDK2 inh 0.99.
O=C(CSc1ccsc1[N+](=O)[O-])Nc1cccc(F)c1 was read as TAR Tat displ 5.2* and CDC25B-CDK2 inh -2.8.
CCn1c(N2CCC(C(=O)O)CC2)cc(=O)n(C)c1=O was read as TAR Tat displ 0.5 and CDC25B-CDK2 inh -0.83.
`Cc1ccc(-c2cn3cccnc3n2)cc1NC(=O)c1ccc2c(c1)OCO2` gave CDC25B-CDK2 inh 0.49.
N#Cc1cccc(C#N)c1Oc1ccc(S(=O)(=O)NCc2ccco2)cc1 was read as CDC25B-CDK2 inh -1.4.
O=C1CC(C(=O)Nc2ccc3c(c2)OCO3)n2ncnc2N1 (stereo unspecified) was read as TAR Tat displ -2.1 and CDC25B-CDK2 inh 0.99.
For C=CCn1c(SCc2nc(-c3cccc(Cl)c3)no2)nc2cc3c(cc2c1=O)OCO3 the results were TAR Tat displ -0.8.
Screening O=C1c2ccccc2C(=O)c2c1oc(C(F)(F)F)c2C(=O)c1ccc2ccccc2c1 returned CDC25B-CDK2 inh 9.3*.
`CN(CC(=O)N1CCc2ccccc21)S(=O)(=O)c1ccc(-c2ccc(=O)[nH]n2)s1` gave TAR Tat displ 0.91.
CN(C)CCCNCC(O)Cn1c2ccccc2c2ccccc21 (stereo unspecified) was read as CDC25B-CDK2 inh -2.1.
COc1ccc(-c2nc3n(n2)C(c2cccnc2)C2=C(CC(C)(C)CC2=O)N3)cc1 (stereo unspecified) was read as TAR Tat displ -0.57 and CDC25B-CDK2 inh -0.08.
For CC1=CC(=O)N(c2nc(-c3ccc(Cl)cc3)cs2)C1=O the results were CDC25B-CDK2 inh -1.3.
Screening Cc1cc(C)n2c(SCc3ccc(C(=O)c4ccccc4)cc3)nnc2n1 returned TAR Tat displ 1.5 and CDC25B-CDK2 inh 8.3*.
For CC1CCN(c2ncc3c(n2)CCN(Cc2ccc(F)cc2)C3)CC1 the results were TAR Tat displ 0.71.
`Clc1ccc(Cc2nnc3sc(/C=C/c4ccco4)nn23)cc1` gave TAR Tat displ 19* and CDC25B-CDK2 inh 4.2*.
